Common to all, as to experiment: DAPPL (digital affinity profiling via proximity ligation, sequencing); 10 mM Tris-HCl pH 7.5, 50 mM NaCl, 1 mM DTT, 4% glycerol, room temperature, 30 min; GST-TFs on glutathione beads, 16-mer random dsDNA library, 0.1% formaldehyde crosslink after washing; high values mean tight binding
One assay has as its target T1, FEV (Homo sapiens, UniProt Q99581 1-238).
T1 sequence: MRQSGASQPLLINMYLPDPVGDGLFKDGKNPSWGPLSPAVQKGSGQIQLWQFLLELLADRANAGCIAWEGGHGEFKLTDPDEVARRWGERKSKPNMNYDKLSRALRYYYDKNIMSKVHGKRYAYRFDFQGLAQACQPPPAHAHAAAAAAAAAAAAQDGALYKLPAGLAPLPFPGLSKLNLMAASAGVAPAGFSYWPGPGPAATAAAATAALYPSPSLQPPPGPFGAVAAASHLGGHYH
To be noted: protein: recombinant; tags: N-terminal GST; dsDNA, one strand shown. Put shortly: (§1)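 A tag-only sample was pooled with DNA-barcoded human transcription factors that had been expressed in yeast as GST fusions and captured on glutathione beads. The pools were incubated for 30 min at room temperature with 200 nmole of a random double-stranded 16-mer DNA library in Tris/NaCl/DTT/glycerol buffer, then washed, crosslinked with 0.1% formaldehyde, proximity-ligated (BsaI/T4 ligase, 1 h, 37 °C), PCR-amplified and sequenced on an Illumina NextSeq500. Binding signal is each hexamer's read frequency for a factor divided by its frequency for the tag-only sample.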

The target of another assay is ETV5 (Homo sapiens, UniProt P41161 1-510). The note with it: protein: recombinant; tags: N-terminal GST; dsDNA, one strand shown. Put shortly:
as §1

Another assay concerns the target HSF1 (Homo sapiens, UniProt Q00613 1-529). The note with it: protein: recombinant; tags: N-terminal GST; chain copies: 3; dsDNA, one strand shown. The gist of the method: as §1
The target in another assay is T2, SPIC (Homo sapiens, UniProt Q8N5J4 1-248).
T2 sequence: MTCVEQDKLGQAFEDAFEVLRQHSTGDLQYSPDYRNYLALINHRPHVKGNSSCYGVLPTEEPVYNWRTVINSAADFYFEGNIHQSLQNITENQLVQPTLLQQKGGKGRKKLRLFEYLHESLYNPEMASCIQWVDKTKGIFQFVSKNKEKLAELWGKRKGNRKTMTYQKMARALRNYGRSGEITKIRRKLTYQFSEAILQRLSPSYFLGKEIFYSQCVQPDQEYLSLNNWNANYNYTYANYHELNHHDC
The note with it: protein: recombinant; tags: N-terminal GST; dsDNA, one strand shown. Put shortly:
as §1

The target in another assay is ELF4 (Homo sapiens, UniProt Q99607 1-663). To be noted: protein: recombinant; tags: N-terminal GST; dsDNA, one strand shown. Put shortly:
as §1

Another assay deals with T3, ELK4 (Homo sapiens, UniProt P28324-2 1-405).
T3 sequence: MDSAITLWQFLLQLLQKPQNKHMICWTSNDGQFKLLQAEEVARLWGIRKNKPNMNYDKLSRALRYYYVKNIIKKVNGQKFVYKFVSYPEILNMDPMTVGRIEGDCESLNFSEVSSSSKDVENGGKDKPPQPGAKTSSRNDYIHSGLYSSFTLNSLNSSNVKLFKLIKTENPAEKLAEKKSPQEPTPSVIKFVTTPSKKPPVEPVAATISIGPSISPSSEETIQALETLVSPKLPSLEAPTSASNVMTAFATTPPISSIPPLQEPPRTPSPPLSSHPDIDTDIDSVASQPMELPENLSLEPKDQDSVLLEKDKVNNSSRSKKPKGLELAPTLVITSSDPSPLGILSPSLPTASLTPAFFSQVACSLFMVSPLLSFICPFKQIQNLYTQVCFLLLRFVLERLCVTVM
To be noted: protein: recombinant; tags: N-terminal GST; dsDNA, one strand shown. The gist of the method:
as §1

Another assay has as its target T4, ETV2 (Homo sapiens, UniProt O00321 1-342).
T4 sequence: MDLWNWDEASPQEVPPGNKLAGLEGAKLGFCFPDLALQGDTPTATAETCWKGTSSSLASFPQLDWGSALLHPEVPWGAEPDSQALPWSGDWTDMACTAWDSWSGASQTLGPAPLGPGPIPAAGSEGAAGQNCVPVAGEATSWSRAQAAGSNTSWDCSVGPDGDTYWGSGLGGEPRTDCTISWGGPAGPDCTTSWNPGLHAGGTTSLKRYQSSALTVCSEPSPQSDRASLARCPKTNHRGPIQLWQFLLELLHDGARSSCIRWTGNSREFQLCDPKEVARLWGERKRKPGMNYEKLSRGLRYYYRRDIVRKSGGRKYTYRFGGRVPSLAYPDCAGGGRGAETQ
To be noted: protein: recombinant; tags: N-terminal GST; dsDNA, one strand shown. The gist of the method:
as §1

Another assay addresses T5, ELF3 (Homo sapiens, UniProt P78545 1-371).
T5 sequence: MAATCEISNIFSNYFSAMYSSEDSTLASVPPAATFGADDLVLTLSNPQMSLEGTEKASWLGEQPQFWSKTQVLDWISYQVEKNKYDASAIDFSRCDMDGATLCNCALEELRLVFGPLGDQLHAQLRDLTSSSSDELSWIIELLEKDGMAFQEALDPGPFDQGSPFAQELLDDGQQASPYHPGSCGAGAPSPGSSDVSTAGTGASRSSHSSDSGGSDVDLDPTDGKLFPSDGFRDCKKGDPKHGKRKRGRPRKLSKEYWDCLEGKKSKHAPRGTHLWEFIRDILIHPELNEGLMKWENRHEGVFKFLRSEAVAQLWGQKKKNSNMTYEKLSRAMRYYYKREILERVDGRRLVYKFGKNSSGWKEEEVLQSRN
The note with it: protein: recombinant; tags: N-terminal GST; dsDNA, one strand shown. Put shortly: as §1

The target in another assay is CRX (Homo sapiens, UniProt O43186 1-299). The note with it: protein: recombinant; tags: N-terminal GST; dsDNA, one strand shown. The gist of the method: as §1
In a further assay the target is ETV1 (Homo sapiens, UniProt P50549 1-477). The note with it: protein: recombinant; tags: N-terminal GST; dsDNA, one strand shown. The gist of the method:
as §1

ELF4, sequence (Q99607 whole entry): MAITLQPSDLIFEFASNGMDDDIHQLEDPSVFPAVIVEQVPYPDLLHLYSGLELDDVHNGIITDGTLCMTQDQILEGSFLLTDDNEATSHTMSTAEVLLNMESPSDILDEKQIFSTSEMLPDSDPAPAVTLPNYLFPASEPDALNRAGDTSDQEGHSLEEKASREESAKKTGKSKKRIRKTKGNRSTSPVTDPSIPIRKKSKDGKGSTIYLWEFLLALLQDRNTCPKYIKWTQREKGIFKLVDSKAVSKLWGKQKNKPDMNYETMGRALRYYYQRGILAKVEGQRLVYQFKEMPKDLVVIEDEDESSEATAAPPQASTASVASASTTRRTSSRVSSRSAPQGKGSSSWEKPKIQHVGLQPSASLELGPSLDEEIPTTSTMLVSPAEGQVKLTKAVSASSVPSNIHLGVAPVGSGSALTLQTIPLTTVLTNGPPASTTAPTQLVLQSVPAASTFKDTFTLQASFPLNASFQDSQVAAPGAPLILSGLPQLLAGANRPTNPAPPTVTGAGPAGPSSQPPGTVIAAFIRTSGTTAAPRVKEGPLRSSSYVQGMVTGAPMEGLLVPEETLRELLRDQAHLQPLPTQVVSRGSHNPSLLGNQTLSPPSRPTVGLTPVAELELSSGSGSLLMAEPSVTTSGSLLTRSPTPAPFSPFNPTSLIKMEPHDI
ETV5, sequence (P41161 whole entry): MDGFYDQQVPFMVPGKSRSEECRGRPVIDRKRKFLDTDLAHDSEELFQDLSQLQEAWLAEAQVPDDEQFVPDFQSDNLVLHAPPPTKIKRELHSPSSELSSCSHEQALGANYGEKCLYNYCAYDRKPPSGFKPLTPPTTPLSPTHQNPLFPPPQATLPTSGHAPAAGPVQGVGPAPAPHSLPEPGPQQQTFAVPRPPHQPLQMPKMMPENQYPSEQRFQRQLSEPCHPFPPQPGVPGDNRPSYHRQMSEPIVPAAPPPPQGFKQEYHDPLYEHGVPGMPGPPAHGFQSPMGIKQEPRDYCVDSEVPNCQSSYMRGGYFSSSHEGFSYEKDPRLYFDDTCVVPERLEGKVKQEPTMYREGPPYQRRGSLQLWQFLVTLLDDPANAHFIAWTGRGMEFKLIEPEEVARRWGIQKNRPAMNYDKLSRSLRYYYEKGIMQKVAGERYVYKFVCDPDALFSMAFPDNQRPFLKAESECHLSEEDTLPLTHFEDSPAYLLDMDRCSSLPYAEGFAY
ETV1, sequence (P50549 whole entry): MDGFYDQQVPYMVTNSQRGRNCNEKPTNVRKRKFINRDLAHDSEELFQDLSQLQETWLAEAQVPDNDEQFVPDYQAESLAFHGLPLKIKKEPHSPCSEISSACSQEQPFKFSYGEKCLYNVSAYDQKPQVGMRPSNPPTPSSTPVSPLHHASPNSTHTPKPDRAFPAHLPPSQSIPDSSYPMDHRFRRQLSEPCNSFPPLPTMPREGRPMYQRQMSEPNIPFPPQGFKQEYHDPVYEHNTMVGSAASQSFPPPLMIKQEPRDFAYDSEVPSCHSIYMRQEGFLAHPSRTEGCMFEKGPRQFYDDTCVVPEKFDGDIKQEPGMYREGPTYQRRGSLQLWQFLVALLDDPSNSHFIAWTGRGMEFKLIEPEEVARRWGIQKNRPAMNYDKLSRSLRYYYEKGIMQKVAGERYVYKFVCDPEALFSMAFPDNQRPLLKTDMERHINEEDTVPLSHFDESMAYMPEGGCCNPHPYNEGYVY
HSF1, sequence (Q00613 whole entry): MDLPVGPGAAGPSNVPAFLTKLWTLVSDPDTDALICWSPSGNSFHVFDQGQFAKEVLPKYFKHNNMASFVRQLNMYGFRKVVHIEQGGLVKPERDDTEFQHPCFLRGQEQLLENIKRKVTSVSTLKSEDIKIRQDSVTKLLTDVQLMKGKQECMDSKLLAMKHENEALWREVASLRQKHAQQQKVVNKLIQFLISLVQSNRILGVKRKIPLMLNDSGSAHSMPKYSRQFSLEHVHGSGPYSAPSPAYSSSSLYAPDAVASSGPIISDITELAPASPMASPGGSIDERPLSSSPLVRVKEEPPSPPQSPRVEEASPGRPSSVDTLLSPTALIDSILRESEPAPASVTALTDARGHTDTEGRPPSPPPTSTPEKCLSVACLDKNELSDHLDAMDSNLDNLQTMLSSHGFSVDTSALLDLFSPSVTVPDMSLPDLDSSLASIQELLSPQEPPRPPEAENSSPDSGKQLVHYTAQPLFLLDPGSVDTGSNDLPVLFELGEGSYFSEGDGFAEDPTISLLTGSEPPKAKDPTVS
CRX, sequence (O43186 whole entry): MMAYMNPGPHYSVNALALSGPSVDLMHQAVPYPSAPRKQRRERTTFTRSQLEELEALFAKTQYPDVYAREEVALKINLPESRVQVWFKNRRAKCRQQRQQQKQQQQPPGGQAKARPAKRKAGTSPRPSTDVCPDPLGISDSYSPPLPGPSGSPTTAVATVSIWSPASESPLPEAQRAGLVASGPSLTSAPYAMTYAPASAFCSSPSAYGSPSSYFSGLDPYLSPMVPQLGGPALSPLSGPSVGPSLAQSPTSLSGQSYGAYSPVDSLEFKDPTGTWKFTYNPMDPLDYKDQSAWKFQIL

On to ATGATG, for which the binding signal with FEV was 1.27 fold enrichment (6-mer frequency, TF over GST control); with ETV5, 1.33 fold enrichment (6-mer frequency, TF over GST control); in the assay with HSF1, 1.24 fold enrichment (6-mer frequency, TF over GST control); with SPIC, 1.35 fold enrichment (6-mer frequency, TF over GST control); with ELF4, 1.37 fold enrichment (6-mer frequency, TF over GST control); in the assay with ELK4 it was 1.38 fold enrichment (6-mer frequency, TF over GST control). Also, the binding signal with ETV2 was 1.47 fold enrichment (6-mer frequency, TF over GST control); with ELF3, 1.38 fold enrichment (6-mer frequency, TF over GST control); in the assay with CRX, 1.21 fold enrichment (6-mer frequency, TF over GST control); with ETV1, 1.24 fold enrichment (6-mer frequency, TF over GST control).

For AGCTCC, the binding signal was 1.26 fold enrichment (6-mer frequency, TF over GST control) with FEV; 1.29 fold enrichment (6-mer frequency, TF over GST control) with ETV5; 1.22 fold enrichment (6-mer frequency, TF over GST control) with HSF1; 1.26 fold enrichment (6-mer frequency, TF over GST control) in the assay with SPIC; 1.43 fold enrichment (6-mer frequency, TF over GST control) in the assay with ELF4; 1.16 fold enrichment (6-mer frequency, TF over GST control) in the assay with ELK4. Further, the binding signal with ETV2 is 1.35 fold enrichment (6-mer frequency, TF over GST control); in the assay with ELF3, 1.33 fold enrichment (6-mer frequency, TF over GST control); in the assay with CRX, 1.3 fold enrichment (6-mer frequency, TF over GST control); with ETV1, 1.29 fold enrichment (6-mer frequency, TF over GST control).

With ATGATA, the binding signal with FEV was 1.25 fold enrichment (6-mer frequency, TF over GST control); with ETV5, 1.17 fold enrichment (6-mer frequency, TF over GST control); with HSF1, 1.23 fold enrichment (6-mer frequency, TF over GST control); in the assay with SPIC it was 1.07 fold enrichment (6-mer frequency, TF over GST control); with ELF4 it was 1.26 fold enrichment (6-mer frequency, TF over GST control); with ELK4, 1.27 fold enrichment (6-mer frequency, TF over GST control). The binding signal is 1.2 fold enrichment (6-mer frequency, TF over GST control) with ETV2; 1.21 fold enrichment (6-mer frequency, TF over GST control) in the assay with ELF3; 1.39 fold enrichment (6-mer frequency, TF over GST control) with CRX; 1.17 fold enrichment (6-mer frequency, TF over GST control) with ETV1.

As to AGCTAC, the binding signal with FEV was 1.23 fold enrichment (6-mer frequency, TF over GST control); in the assay with ETV5 it was 1.21 fold enrichment (6-mer frequency, TF over GST control); in the assay with HSF1, 1.04 fold enrichment (6-mer frequency, TF over GST control); in the assay with SPIC, 1.21 fold enrichment (6-mer frequency, TF over GST control); with ELF4, 1.12 fold enrichment (6-mer frequency, TF over GST control); in the assay with ELK4, 1.25 fold enrichment (6-mer frequency, TF over GST control). Moreover, the binding signal in the assay with ETV2 was 1.03 fold enrichment (6-mer frequency, TF over GST control); in the assay with ELF3 it was 1.34 fold enrichment (6-mer frequency, TF over GST control); in the assay with CRX it was 1.04 fold enrichment (6-mer frequency, TF over GST control); with ETV1, 1.21 fold enrichment (6-mer frequency, TF over GST control).

Take AATCTT: the binding signal is 1.29 fold enrichment (6-mer frequency, TF over GST control) with FEV; 1.35 fold enrichment (6-mer frequency, TF over GST control) with ETV5; 2.17 fold enrichment (6-mer frequency, TF over GST control) with HSF1; 1.38 fold enrichment (6-mer frequency, TF over GST control) in the assay with SPIC; 1.31 fold enrichment (6-mer frequency, TF over GST control) with ELF4; 1.36 fold enrichment (6-mer frequency, TF over GST control) in the assay with ELK4. For the same sequence, the binding signal with ETV2 is 1.38 fold enrichment (6-mer frequency, TF over GST control); in the assay with ELF3 it was 1.4 fold enrichment (6-mer frequency, TF over GST control); in the assay with CRX, 2.54 fold enrichment (6-mer frequency, TF over GST control); with ETV1, 1.39 fold enrichment (6-mer frequency, TF over GST control).

Regarding TCCTGT, the binding signal with FEV is 1.85 fold enrichment (6-mer frequency, TF over GST control); in the assay with ETV5 it was 2.04 fold enrichment (6-mer frequency, TF over GST control); with HSF1, 1.14 fold enrichment (6-mer frequency, TF over GST control); with SPIC, 1.87 fold enrichment (6-mer frequency, TF over GST control); in the assay with ELF4, 1.65 fold enrichment (6-mer frequency, TF over GST control); with ELK4 it was 1.56 fold enrichment (6-mer frequency, TF over GST control). For the same sequence, the binding signal is 1.71 fold enrichment (6-mer frequency, TF over GST control) in the assay with ETV2; 1.78 fold enrichment (6-mer frequency, TF over GST control) with ELF3; 1.16 fold enrichment (6-mer frequency, TF over GST control) in the assay with CRX; 1.89 fold enrichment (6-mer frequency, TF over GST control) in the assay with ETV1.

TTTCGG: the binding signal in the assay with FEV was 1.15 fold enrichment (6-mer frequency, TF over GST control); with ETV5 it was 1.13 fold enrichment (6-mer frequency, TF over GST control); in the assay with HSF1, 1.39 fold enrichment (6-mer frequency, TF over GST control); in the assay with SPIC, 1.05 fold enrichment (6-mer frequency, TF over GST control); with ELF4, 1.21 fold enrichment (6-mer frequency, TF over GST control); with ELK4, 1.14 fold enrichment (6-mer frequency, TF over GST control). Moreover, the binding signal with ETV2 was 1.16 fold enrichment (6-mer frequency, TF over GST control); in the assay with ELF3, 1.22 fold enrichment (6-mer frequency, TF over GST control); with CRX, 1.25 fold enrichment (6-mer frequency, TF over GST control); with ETV1, 1.31 fold enrichment (6-mer frequency, TF over GST control).

The record behind these values is publication PMC7862700, “An all-to-all approach to the identification of sequence-specific readers for epigenetic DNA modifications on cytosine”.
